Screens from PubChem.
DT40 TDP1 no CPT – qHTS for Inhibitors of human tyrosyl-DNA phosphodiesterase 1 (TDP1): qHTS in cells in absence of CPT; 420,000 tested, 15% active; Potency, µM (highest dose often 46.2 µM), inactives show top-dose activity change, negative = growth inhibition, usual class: inhibitors; DT40 Tdp1-/- hTDP1 cells, no CPT, ATP luminescence, 48 h; note: % is set by controls: 0 for no effect and ±100 for the full control effect; nearly all actives have a fitted effect of over 55% in size
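No-CPT arm: Tdp1-/-;hTDP1 DT40 cells (400/well) plus compounds, incubated ≥48 hr at 37 °C. Readout CellTiter-Glo luminescence.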
ATXN viability – Viability Counterscreen for Primary qHTS for Inhibitors of ATXN expression | Potency, µM (top dose mostly 56.7 µM), most hits filed as cytotoxic | S2 cells (HEK-293 line with an ATXN2-luciferase reporter) viability, CellTiter-Fluor protease fluorescence, 24 h | AID 651635, 2014 | 400,000 tested, 0.49% active; note: nearly all actives have a fitted effect of over 40% in size
DT40 TDP1 CPT – qHTS for Inhibitors of human tyrosyl-DNA phosphodiesterase 1 (TDP1): qHTS in cells in presence of CPT; AID 686979, 2013; chicken DT40 Tdp1-/-;hTDP1 cells + 20 nM CPT, ATP luminescence, 48 h; 420,000 tested, 12% active; Potency, µM (titrated, usually from 46.2 µM), without a hit: top-dose activity change, negative = growth inhibition, most hits filed as inhibitors; note: % is set by controls: 0 for no effect and ±100 for the full control effect; nearly all actives have a fitted effect of over 55% in size
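Cell growth measured by CellTiter-Glo luminescence after a minimum 48 h, 37 C compound exposure with 20 nM CPT in Tdp1-knockout DT40 cells stably expressing hTDP1, seeded 400/well; qHTS titration format.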
ATXN2 expr inh – Primary qHTS for Inhibitors of ATXN expression; HEK-293 ATXN2-luciferase reporter, luminescence, 24 h; Potency, µM (titrated, usually from 57 µM), for the others: top-dose activity change, negative = inhibition, actives largely listed as inhibitors; 360,000 tested, 0.72% active; note: % is set by controls: 0 for no effect and ±100 for the full control effect; nearly all actives have a fitted effect of over 55% in size
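ATXN2-luciferase reporter cells (luciferase flanked by upstream and downstream ATXN2 gene portions) were treated 24 h at 37 °C with compounds at up to 57 uM. SteadyGlo luminescence gave expression; GF-AFC fluorescence gave viability.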
HepG2 viability – qHTS for Inhibitors of TGF-b: Cytotox Counterscreen; HepG2 CAGA-GFP viability, ATP luminescence, 18 h; Potency, µM (doses to about 46.1 µM), inactives show at the top dose activity change, negative = cytotoxicity, actives largely listed as cytotoxic; 410,000 tested, 0.76% active; AID 588856, 2011
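HepG2 CAGA-GFP cells (1000/well, DMEM with 1% FBS) received compound, then TGF-beta at 500 pg/mL final, and were incubated 18 hours at 37 degrees C. Viability was read by CellTiter-Glo luminescence. Media-only wells were set as complete cell-killing and DMSO as no toxicity.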
TGFb inhibitor – qHTS for Inhibitors of TGF-b; HepG2 CAGA-GFP TGF-b/SMAD3 reporter, GFP fluorescence, 18 h; TGF-beta stimulated, 500 pg/mL final; Potency, µM (highest dose often 46.1 µM), for the others: at the top dose activity, negative = inhibition, hits mostly inhibitors; 410,000 tested, 1.2% active; note: % is set by controls: 0 for no effect and ±100 for the full control effect; nearly all actives have a fitted effect of over 65% in size
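First, reporter cells (HEPG2 CAGA-GFP) rested 2 h at 37 degrees C. Next, compounds were pinned in and TGF-beta added to 500 pg/mL final. After 18 h, GFP was imaged per cell and summed per well.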
Active calls of the source: *. Shown are actives, neighbours in structure and some others; about 17% of the full set was active somewhere. Calls come from the whole dose curve; as a rule, active = well fitted curve in the direction sought with a large enough effect; inconclusive = small, poorly fitted or top-dose-only effect, or another doubt; inactive = no such curve, though single readings can be large; an effect the other way counts as inactive or inconclusive. Potency is the fitted concentration of half-maximal effect.

Screening CCC(Oc1ccccc1)C(=O)Nc1cccc(OCc2cc(=O)n3cccc(C)c3n2)c1 (configuration not stated) returned DT40 TDP1 no CPT 16.4µM*, DT40 TDP1 CPT 23.1µM*, HepG2 viability -3.1% and TGFb inhibitor -23.2%.
`O=C(Nc1cccc2cccnc12)c1ccc2sc([C@@H]3O[C@H](CO)[C@H](O)[C@H](O)[C@H]3O)nc2c1` gave DT40 TDP1 no CPT inconclusive, ATXN viability inactive, DT40 TDP1 CPT inconclusive, ATXN2 expr inh 6.1%, HepG2 viability -5.4% and TGFb inhibitor -3.0%.
`C=C(C)Cn1c(N2CCN(c3ccc(OC)cc3)CC2)nc2c1c(=O)n(C)c(=O)n2C` gave DT40 TDP1 no CPT 13µM*, ATXN viability inactive, DT40 TDP1 CPT 16.4µM*, ATXN2 expr inh -28.9%, HepG2 viability 6.8% and TGFb inhibitor -21.0%.
For COc1ccc(Cl)cc1Cn1c(C)c(C(=O)N(C)Cc2ccc(F)cc2)sc1=O the results were DT40 TDP1 no CPT -7.7%, ATXN viability inactive, DT40 TDP1 CPT -17.4%, ATXN2 expr inh -3.6%, HepG2 viability 2.7% and TGFb inhibitor -10.0%.
For O=C1C2C3c4ccccc4C(c4ccccc43)C2C(=O)N1Cc1cccnc1 (configuration not stated) the results were DT40 TDP1 no CPT 18.4µM*, ATXN viability inactive, DT40 TDP1 CPT inconclusive, ATXN2 expr inh -4.4%, HepG2 viability 9.6% and TGFb inhibitor 21.3%.
`COc1ccc(CCNC(=O)c2cc3c(-c4ccccc4F)nn(C)c3s2)c(OC)c1` gave DT40 TDP1 no CPT 5.8µM*, ATXN viability inconclusive, DT40 TDP1 CPT 6.51µM*, ATXN2 expr inh -28.3%, HepG2 viability -44.1% and TGFb inhibitor -3.3%.
`COc1ccc(C(C(=O)NC2CCCC2)N(C(=O)c2snc(C(N)=O)c2N)c2ccccc2OC)cc1OC` (configuration not stated) gave DT40 TDP1 no CPT -9.2%, ATXN viability inactive, DT40 TDP1 CPT -27.6%, ATXN2 expr inh -9.0%, HepG2 viability -0.6% and TGFb inhibitor -18.5%.
`COc1ccccc1CCNS(=O)(=O)c1ccc(N2CCCCS2(=O)=O)cc1` gave DT40 TDP1 no CPT 20.6µM*, ATXN viability inactive, DT40 TDP1 CPT 23.1µM*, ATXN2 expr inh -10.0%, HepG2 viability -17.1% and TGFb inhibitor -25.6%.
O=C(Cc1ccc(N2CCNC2=O)cc1)N1CCCC(Nc2ccc(F)c(F)c2)C1 (configuration not stated) was read as DT40 TDP1 no CPT 3.66µM*, ATXN viability inactive, DT40 TDP1 CPT 2.31µM*, ATXN2 expr inh -19.3%, HepG2 viability -1.1% and TGFb inhibitor -24.1%.
For COC(=O)c1ccc(NC(=O)CC2C(=O)N(c3ccc(Cl)cc3)C(=O)N2Cc2cccs2)cc1 (configuration not stated) the results were DT40 TDP1 no CPT inconclusive, DT40 TDP1 CPT 23.1µM*, HepG2 viability -36.7% and TGFb inhibitor inconclusive.
For COc1ccc(-c2cnc(C)o2)cc1S(=O)(=O)Nc1ccc(F)cc1F the results were DT40 TDP1 no CPT -21.9%, ATXN viability inactive, DT40 TDP1 CPT 1.1%, ATXN2 expr inh 13.7%, HepG2 viability 0.2% and TGFb inhibitor 17.0%.
